Results filed as inconclusive are left out. Unmarked numbers belong to inactive results. Active and inactive are the calls of the source. Calls follow the shape of the dose curve; as a rule, active = well fitted inhibition curve with a large enough effect; inconclusive = small, poorly fitted or top-dose-only effect; inactive = no such curve, though single readings can be large or run the other way.
Assay: Confirmatory qHTS for Identification of Small Molecule Inhibitors of Huntingtin Promoter Activity; also: nearly all actives have a fitted effect of over 65% in size
Settings: HEK293 HTT promoter firefly luciferase reporter, 24 h; series mostly up to 57.5 µM; activity change, negative = inhibition: at the top concentration
Description: Assay Provider: Russell L. Margolis M.D.
Department Neurology, Johns Hopkins University School of Medicine, Baltimore, MD
Huntington's Disease (HD) is a neurodegenerative disorder caused by a CAG repeat expansion in exon 1 of huntingtin (HTT). While there are currently no disease-modifying treatments for HD, recent efforts have focused on development of nucleotide-based therapeutics to lower HTT expression. As an alternative to siRNA or oligonucleotide methods, we hypothesized that suppression of HTT expression might be accomplished by small molecules that either (1) directly decrease HTT expression by suppressing HTT promoter activity or (2) indirectly decrease HTT expression by increasing the promoter activity of HTT-AS, the gene antisense to HTT that appears to inhibit expression of HTT.
We developed and employed a high throughput screen for modifiers of HTT and HTT-AS promoter activity using luminescent reporter HEK293 cells; of the 52,041 compounds tested, we identified 898 replicable hits. We used a rigorous stepwise approach to assess compound toxicity and the capacity of the compounds to specifically lower huntingtin protein in 5 different cell lines, including HEK293 cells, HD lymphoblastoid cells, mouse primary neurons, HD iPSCs differentiated into cortical-like neurons, and HD hESCs. We found no compounds which were able to lower huntingtin without lowering cell viability in all assays, though the potential efficacy of a few compounds at non-toxic doses could not be excluded.
SEQUENCE No. (1, 2, 3, etc.); […] (e.g., Cells, Incubation, Reagent, etc.); VALUE and DESCRIPTION.
1; Reagent; 4 uL; 2,500 Hek293 luciferase reporter cells per wells
3; Compound; 23 nL; Control inhibitor / compound library
5; Reagent; 2.5 uL; Firefly Luc reagent; Dual-Glo Luciferase Reporter Assay System (Promega)
6; Time; 10 min; room temperature incubation
7; Detection; Luminescence; FLuc
NOTES (numbers refer to sequence above)
1; High-throughput screening, measuring luminescence from a Hek293 luciferase reporter, was performed in 1,536 well white-walled tissue-culture treated plates. 2,500 cells were plated in 4 uL of Opti-MEM per well using a Multidrop Combi Reagent Dispenser (ThermoFisher).
2; Assay plates were cultured for 24 hours.
3; Control inhibitor (PTC124; final concentration of 50 uM) and compound library (at final concentrations of 460 nM - 57.5 uM) were added to the assay plate using the Kalypsis Pintool Robotic System equipped with 1536 pinheads.
4; Cells were then incubated for 24 hours at 37C prior to luminescence measurements.
5; In all cases, luminescence was measured using the Dual-Glo Luciferase Reporter Assay System (Promega) following the manufacturer's instructions.
6; Room temperature incubation.
7; Luminescence signal was obtained using the PerkinElmer ViewLux plate reader. Results were normalized to vehicle control (0% activity) and zero RLU (-100% activity).
Potency is read from the fitted curve at half-maximal effect.

Row | SMILES | activity change, negative = inhibition | Potency
1 | CC(C)N[C@@H]1CCn2c(=O)[nH]c3cccc(c32)[C@@H]1O | 2.69% | –
2 | Cc1ccc(-n2c(/C=C/c3ccc(Br)s3)nc3ccccc3c2=O)cc1 | -18.3% | –
3 | O=C(N[C@H]1CN2CCC1CC2)c1ccc(Cl)cc1 | -0.0179% | –
4 | CCCCc1ccc(NC(=O)c2cccn(Cc3ccc(Cl)cc3)c2=O)cc1 | -27.8% | –
5 | COc1ccc(-n2c(/C=C\c3ccccc3F)nc3ccccc3c2=O)cc1OC | -14.4% | –
6 | CNC(=O)N1N=C(c2ccc(N)cc2)c2cc3c(cc2CC1C)OCO3 (stereo not drawn) | 77.4% [at 115 µM] | –
7 | O=c1c2ccccc2nc(/C=C/c2cccc3ccccc23)n1-c1ccccc1Cl | -14.5% | –
8 | CC(C)(O)C=CC(=O)[C@](C)(O)[C@H]1[C@H](O)C[C@]2(C)[C@@H]3CC=C4[C@@H](C=C(O)C(=O)C4(C)C)[C@]3(C)C(=O)C[C@@]12C | – | 0.757 µM (active)
9 | CCOc1ccc(NC(=O)c2cccn(Cc3cccc(Cl)c3)c2=O)cc1 | -21% | –
10 | Cc1cccc(-n2c(/C=C\c3cccc(Br)c3)nc3ccccc3c2=O)c1 | -13.2% | –
11 | CCN(CC)C(=O)N[C@@H]1C=C2c3cccc4[nH]cc(c34)C[C@@H]2N(C)C1 | -14.5% | –
12 | Nc1c(C(=O)Nc2ccc(Cl)c(C(F)(F)F)c2)sc2nc3c(cc12)N1CCC3CC1 | – | 12 µM (active)
13 | Cc1ccccc1Cn1cccc(C(=O)Nc2nc3ccccc3s2)c1=O | – | 12 µM (active)

From PubChem BioAssay AID1508621 (National Center for Advancing Translational Sciences (NCATS), 2021)
